A selection: hits, their analogues and other compounds. The true share with any hit is near 3.5%.
MITF primary – blocks human microphthalmia-associated transcription factor. inhibition, % at 2.6 µM. AlphaScreen MITF homodimerization, bead proximity signal. 650,000 compounds, 0.91% hits. O75030; in the data active = inhibition above about 50%
GPR151 ag – human GPR151 activation | activation, % at 11.2 µM | PathHunter beta-arrestin GPR151 cells, luminescence | Q8TDV0 | 650,000 compounds, 1% hits | AID 1508602; in the data active = activation above about 4.9%
Target sequence (Q8TDV0 whole entry, looked up): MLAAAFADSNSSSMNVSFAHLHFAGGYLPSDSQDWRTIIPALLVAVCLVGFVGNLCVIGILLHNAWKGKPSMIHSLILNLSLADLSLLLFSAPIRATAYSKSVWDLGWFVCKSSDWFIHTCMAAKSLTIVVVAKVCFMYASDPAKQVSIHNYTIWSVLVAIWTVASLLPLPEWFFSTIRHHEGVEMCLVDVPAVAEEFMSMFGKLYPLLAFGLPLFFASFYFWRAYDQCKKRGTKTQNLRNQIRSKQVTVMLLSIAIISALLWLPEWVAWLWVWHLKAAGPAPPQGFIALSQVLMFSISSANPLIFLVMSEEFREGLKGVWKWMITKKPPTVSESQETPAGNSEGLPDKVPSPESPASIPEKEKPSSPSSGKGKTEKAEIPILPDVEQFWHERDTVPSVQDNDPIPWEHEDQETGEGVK
TEAD-YAP inh – TEAD-YAP interaction inhibition | HEK-TIYL cells, TEAD-Gal4/YAP UAS-luciferase luminescence | inhibition, % at 9.12 µM | 640,000 compounds, 1.4% hits | AID 1259422; in the data active = inhibition above about 32%
FBW7 activator – activators of human E3 ligase FBW7; AlphaScreen FBW7–phospho-cyclin E peptide binding, activator screen; normalized activity (activation), % at 26.1 µM; 650,000 compounds, 0.13% hits; AID 1259310; in the data active = normalized activity above about 1.9%;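 note: purified mutant Fbw7 with reduced substrate affinity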
MITF inh conf – human MITF inhibition, confirmation | inhibition, % at 2.6 µM | shares compounds with MITF primary | 4,700 compounds, 16% hits | AlphaScreen MITF homodimerization, biotin/His-MITF beads;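 active = inhibition above a cutoff derived from the DMSO control wells, cut at about 28% in these data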;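 note: inhibitors lower the bead chemiluminescence by keeping MITF from dimerizing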
AS interf ctr – optically interferes with AlphaScreen signal | shares compounds with MITF primary | LysRS AlphaScreen counterscreen, signal interference, triplicate | inhibition, % at 2.6 µM | 4,700 compounds, 7.6% hits | AID 1259376;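 active = inhibition above a cutoff derived from the DMSO control wells, cut at about 30% in these data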
Numbers stand for hits.

How did COCCN1COc2c(cc(Cl)c3cccnc23)C1 do in these assays?
MITF primary: 66.0; GPR151 ag: inactive; TEAD-YAP inh: inactive; FBW7 activator: inactive; MITF inh conf: 47.9; AS interf ctr: 91.5

Results for CC(C)N1CCN(Cc2cccn2-c2cccnc2)CC1CCO (centres undefined) ?
MITF primary: inactive; GPR151 ag: inactive; TEAD-YAP inh: inactive; FBW7 activator: inactive

What do the screens show for `Cc1cc(C)cc(NC(=O)CN2CCc3ccccc3C2)c1`?
MITF primary: 69; GPR151 ag: inactive; TEAD-YAP inh: inactive; FBW7 activator: inactive; MITF inh conf: inactive; AS interf ctr: inactive

What do the screens show for `COc1ccc(-n2ccn(CC(=O)Nc3cccc(Br)c3)c2=O)cc1`?
MITF primary: inactive; GPR151 ag: inactive; TEAD-YAP inh: inactive; FBW7 activator: inactive

What do the screens show for `Cc1sc2ncnc(N(C)CCc3ccccn3)c2c1C`?
MITF primary: 73.0; GPR151 ag: inactive; TEAD-YAP inh: inactive; FBW7 activator: inactive; MITF inh conf: inactive; AS interf ctr: inactive

How did CCCNc1nc(Nc2nccc3ccccc23)nc2c1ncn2-c1ccccc1 do in these assays?
MITF primary: inactive; GPR151 ag: inactive; TEAD-YAP inh: inactive; FBW7 activator: inactive

How did Cc1cccc(NC(=S)NNC(=O)CC(C)O)c1C (centres undefined) do in these assays?
MITF primary: 57; GPR151 ag: inactive; TEAD-YAP inh: inactive; FBW7 activator: inactive; MITF inh conf: inactive; AS interf ctr: inactive

How did CCc1ccc(NC(=O)CSC2=C(C#N)C(c3cccs3)C(C(=O)Nc3ccccc3)=C(C)N2)cc1 (centres undefined) do in these assays?
MITF primary: 57.0; GPR151 ag: inactive; TEAD-YAP inh: inactive; FBW7 activator: inactive; MITF inh conf: inactive; AS interf ctr: inactive

What do the screens show for `Fc1ccccc1C1C=C(c2ccc(Br)cc2)Nc2nc3ccccc3n21` (centres undefined)?
MITF primary: inactive; GPR151 ag: inactive; TEAD-YAP inh: inactive; FBW7 activator: inactive

Results for c1coc(-c2nnc(-c3ccco3)o2)c1 ?
MITF primary: inactive; GPR151 ag: inactive; TEAD-YAP inh: inactive; FBW7 activator: inactive

Results for CCCCC[C@H](O)/C=C/[C@@H]1[C@@H](C/C=C\CCCC(=O)NCCCCCNC(=O)CCCCC2SC[C@@H]3NC(=O)N[C@H]23)[C@@H](O)C[C@H]1O (some centres undefined) ?
MITF primary: 123.6; GPR151 ag: inactive; MITF inh conf: 123.3; AS interf ctr: 100.6

How did COc1cc2c(C(=O)N(C)c3cc(C)ccc3OC)cn(CC(C)C)c(=O)c2cc1OC do in these assays?
MITF primary: inactive; GPR151 ag: inactive; TEAD-YAP inh: inactive; FBW7 activator: inactive

How did CC(Oc1ccccc1)C(=O)N1CCc2nnc(CNC(=O)C3CC3)n2CC1 (centres undefined) do in these assays?
MITF primary: inactive; GPR151 ag: inactive; TEAD-YAP inh: inactive; FBW7 activator: inactive

How did COc1cc(OC)c(OC)cc1CN1CCN(Cc2ccncc2)CC1 do in these assays?
MITF primary: 80; GPR151 ag: inactive; TEAD-YAP inh: inactive; FBW7 activator: inactive; MITF inh conf: inactive; AS interf ctr: inactive

Results for CC(=O)Nc1ccccc1OS(=O)(=O)c1cc(Br)ccc1Br ?
MITF primary: inactive; GPR151 ag: inactive; TEAD-YAP inh: inactive; FBW7 activator: inactive

How did O=C(N/N=C\c1ccccn1)c1ccccn1 do in these assays?
MITF primary: 54; GPR151 ag: inactive; TEAD-YAP inh: inactive; FBW7 activator: inactive; MITF inh conf: 28; AS interf ctr: 82

Results for CCOc1cc(C#N)c(NC(=O)c2cc([N+](=O)[O-])ccc2N2CCOCC2)cc1OCC ?
MITF primary: 67; GPR151 ag: inactive; TEAD-YAP inh: inactive; FBW7 activator: inactive; MITF inh conf: inactive; AS interf ctr: inactive

How did Cc1ccc(C2C(C#N)=C(N)N(N(C)C)C3=C2C(=O)CCC3)cc1 (centres undefined) do in these assays?
MITF primary: inactive; GPR151 ag: inactive; TEAD-YAP inh: inactive; FBW7 activator: inactive

Results for Cc1nonc1OCCCNc1ccc([N+](=O)[O-])cc1 ?
MITF primary: inactive; GPR151 ag: inactive; TEAD-YAP inh: inactive; FBW7 activator: inactive

Results for COc1ccc(C(=O)n2nc(N)c3cc4ccc(C)cc4nc32)cc1OC ?
MITF primary: inactive; GPR151 ag: inactive; TEAD-YAP inh: inactive; FBW7 activator: inactive

What do the screens show for `Cn1c(SCC(=O)O)nnc1-c1cnccn1`?
MITF primary: 61.2; GPR151 ag: inactive; TEAD-YAP inh: inactive; FBW7 activator: inactive; MITF inh conf: inactive; AS interf ctr: inactive

How did COc1cc(CN2CCN(CC3CC4C=CC3C4)CC2)cc(OC)c1OC (centres undefined) do in these assays?
MITF primary: 56; GPR151 ag: inactive; TEAD-YAP inh: inactive; FBW7 activator: inactive; MITF inh conf: inactive; AS interf ctr: inactive

What do the screens show for `COc1cccc(-c2cnc(NCc3ccc(F)cc3)n2C)c1`?
MITF primary: inactive; GPR151 ag: inactive; TEAD-YAP inh: inactive; FBW7 activator: inactive

Results for CC1=NN(c2cccc(C(=O)O)c2)C(=O)C1 ?
MITF primary: 60.0; GPR151 ag: inactive; TEAD-YAP inh: inactive; FBW7 activator: inactive; MITF inh conf: inactive; AS interf ctr: inactive

What do the screens show for `c1cc2c(cc1Cc1nn[nH]n1)OCO2`?
MITF primary: 66; GPR151 ag: inactive; TEAD-YAP inh: inactive; FBW7 activator: inactive; MITF inh conf: inactive; AS interf ctr: inactive

How did CS(=O)(=O)NCCSc1nnnn1-c1ccccc1 do in these assays?
MITF primary: 55; GPR151 ag: inactive; TEAD-YAP inh: inactive; FBW7 activator: inactive; MITF inh conf: inactive; AS interf ctr: inactive

What do the screens show for `O=C(NC1CCN(Cc2ccccc2)CC1)c1csc(-c2ccccc2)n1`?
MITF primary: inactive; GPR151 ag: inactive; TEAD-YAP inh: inactive; FBW7 activator: inactive

Results for COc1ccc(NC(=O)CCS(=O)(=O)c2ccc(C)cc2)cc1OC ?
MITF primary: inactive; GPR151 ag: inactive; TEAD-YAP inh: inactive; FBW7 activator: inactive

Results for O=C(c1ccccc1)N1N=C(c2ccc(Br)cc2)CC1c1ccc([N+](=O)[O-])cc1 (centres undefined) ?
MITF primary: inactive; GPR151 ag: inactive; TEAD-YAP inh: inactive; FBW7 activator: inactive

How did O=C1C2C3C=CC(C3)C2C(=O)N1c1ccc(Oc2ccccc2)cc1 (centres undefined) do in these assays?
MITF primary: inactive; GPR151 ag: inactive; TEAD-YAP inh: inactive; FBW7 activator: inactive

How did CCCCCCN(CCCCCC)CC(=O)Nc1c(C)c(CC)nc2ccccc12 do in these assays?
MITF primary: 69; GPR151 ag: inactive; TEAD-YAP inh: inactive; FBW7 activator: inactive; MITF inh conf: inactive; AS interf ctr: inactive

What do the screens show for `CC(=O)c1c(C)[nH]c(-c2csc(NC3CCCCC3)n2)c1C`?
MITF primary: inactive; GPR151 ag: inactive; TEAD-YAP inh: inactive; FBW7 activator: inactive

Results for CSc1nc(NN)c2c3c(sc2n1)CN(C)CC3 ?
MITF primary: 73.8; GPR151 ag: inactive; TEAD-YAP inh: inactive; FBW7 activator: inactive; MITF inh conf: inactive; AS interf ctr: inactive

How did COC(=O)c1cc(S(=O)(=O)NCc2ccccc2OC)c[nH]1 do in these assays?
MITF primary: 75; GPR151 ag: inactive; TEAD-YAP inh: inactive; FBW7 activator: inactive; MITF inh conf: inactive; AS interf ctr: inactive

What do the screens show for `O=C(CNCc1cccnc1)N(c1ccccc1)c1ccccc1`?
MITF primary: 94.9; GPR151 ag: inactive; TEAD-YAP inh: inactive; FBW7 activator: inactive; MITF inh conf: inactive; AS interf ctr: inactive
